Among all 5,500 compounds or so, about 2,000 (36%) were called active. About 18% were inconclusive and are not listed. No stated cut-off is given here; in the data, active means normalized growth mostly below about 0.91 (no sharp cut-off); inconclusive means no clear call, values can overlap the other calls; inactive means mostly above about 0.92. The list shows a part of the results.
Experiment: chemical genetic growth profiling, strain panel (AID 1159580);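 further: tested at 20 µM; growth read once vehicle control cultures reached saturation at 30 °C; 1 = growth at the plate median or of vehicle wells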
Conditions: growth OD

Measured: normalized growth

O=c1cc[nH]c(=S)[nH]1
inactive: S. cerevisiae deletion strains, locus YJR075W, strain HOC1, stronger effect = lower value 1.03 | S. cerevisiae deletion strains, locus YKL009W, strain mrt4, stronger effect = lower value 1.04 | S. cerevisiae deletion strains, locus YKL068W, stronger effect = lower value 1 | S. cerevisiae deletion strains, locus YKL085W, strain MDH1 (second series), stronger effect = lower value 1.01 | S. cerevisiae deletion strains, locus YKL085W, strain MDH1, stronger effect = lower value 1.01 | S. cerevisiae deletion strains, locus YKL160W, strain elf1, stronger effect = lower value 1.06 | S. cerevisiae deletion strains, locus YKL190W, strain CNB1, stronger effect = lower value 1.02 | S. cerevisiae deletion strains, locus YKR001C, strain vps1, stronger effect = lower value 1.05 | S. cerevisiae deletion strains, locus YKR026C, strain gcn3, stronger effect = lower value 1.01 | S. cerevisiae deletion strains, locus YKR091W, strain srl3, stronger effect = lower value 1 | S. cerevisiae deletion strains, locus YLL001W, strain dnm1, stronger effect = lower value 1.04 | S. cerevisiae deletion strains, locus YLL026W, stronger effect = lower value 0.999 | S. cerevisiae deletion strains, locus YLL041C, strain sdh2, stronger effect = lower value 1.01 | S. cerevisiae deletion strains, locus YLR027C, strain aat2, stronger effect = lower value 1.02 | S. cerevisiae deletion strains, locus YLR039C, strain RIC1, stronger effect = lower value 1.09 | S. cerevisiae deletion strains, locus YLR058C, strain SHM2, stronger effect = lower value 1.02 | S. cerevisiae deletion strains, locus YLR102C, strain apc9, stronger effect = lower value 0.992 | S. cerevisiae deletion strains, locus YLR113W, strain HOG1, stronger effect = lower value 1.01 | S. cerevisiae deletion strains, locus YLR221C, strain rsa3, stronger effect = lower value 1.01 | S. cerevisiae deletion strains, locus YLR258W, strain gsy2, stronger effect = lower value 0.989 | S. cerevisiae deletion strains, locus YLR262C, strain YPT6 (second series), stronger effect = lower value 1.03 | S. cerevisiae deletion strains, locus YLR262C, strain YPT6, stronger effect = lower value 1.08 | S. cerevisiae deletion strains, locus YLR268W, strain sec22, stronger effect = lower value 1.05 | S. cerevisiae deletion strains, locus YLR320W, strain mms22, stronger effect = lower value 1.06 | S. cerevisiae deletion strains, locus YLR330W, strain CHS5, stronger effect = lower value 1.03 | S. cerevisiae deletion strains, locus YLR342W, strain FKS1 (second series), stronger effect = lower value 1 | S. cerevisiae deletion strains, locus YLR342W, strain FKS1, stronger effect = lower value 1.01 | S. cerevisiae deletion strains, locus YLR357W, strain rsc2, stronger effect = lower value 1.04 | S. cerevisiae deletion strains, locus YLR370C, strain arc18, stronger effect = lower value 0.997 | S. cerevisiae deletion strains, locus YLR371W, strain rom2, stronger effect = lower value 0.996 | S. cerevisiae deletion strains, locus YLR384C, strain iki3, stronger effect = lower value 1.01 | S. cerevisiae deletion strains, locus YLR418C, strain cdc73, stronger effect = lower value 1.03 | S. cerevisiae deletion strains, locus YML016C, strain PPZ1, stronger effect = lower value 1.02 | S. cerevisiae deletion strains, locus YML032C, strain rad52, stronger effect = lower value 1.05 | S. cerevisiae deletion strains, locus YML120C, strain ndi1, stronger effect = lower value 1.01 | S. cerevisiae deletion strains, locus YML124C, strain tub3, stronger effect = lower value 1.01 | S. cerevisiae deletion strains, locus YMR058W, strain fet3, stronger effect = lower value 1.01 | S. cerevisiae deletion strains, locus YMR078C, strain ctf18, stronger effect = lower value 1.02 | S. cerevisiae deletion strains, locus YMR125W, strain sto1, stronger effect = lower value 1.05 | S. cerevisiae deletion strains, locus YMR129W, stronger effect = lower value 0.999 | S. cerevisiae deletion strains, locus YMR205C, strain PFK2, stronger effect = lower value 1.05 | S. cerevisiae deletion strains, locus YMR223W, strain ubp8, stronger effect = lower value 0.992 | S. cerevisiae deletion strains, locus YMR231W, strain pep5, stronger effect = lower value 1.01 | S. cerevisiae deletion strains, locus YMR263W, strain SAP30, stronger effect = lower value 1.03 | S. cerevisiae deletion strains, locus YMR307W, strain GAS1, stronger effect = lower value 1.01 | S. cerevisiae deletion strains, locus YNL067W, strain RPL9B, stronger effect = lower value 1.03 | S. cerevisiae deletion strains, locus YNL071W, strain lat1, stronger effect = lower value 1.02 | S. cerevisiae deletion strains, locus YNL128W, strain TEP1, stronger effect = lower value 1.03 | S. cerevisiae deletion strains, locus YNL153C, strain GIM3, stronger effect = lower value 1.03 | S. cerevisiae deletion strains, locus YNL183C, strain NPR1, stronger effect = lower value 0.921 | S. cerevisiae deletion strains, locus YNL209W, strain ssb2, stronger effect = lower value 1 | S. cerevisiae deletion strains, locus YNL233W, strain BNI4, stronger effect = lower value 1.01 | S. cerevisiae deletion strains, locus YNL248C, strain rpa49, stronger effect = lower value 1.09 | S. cerevisiae deletion strains, locus YNL250W, strain rad50, stronger effect = lower value 1.01 | S. cerevisiae deletion strains, locus YNL271C, strain bni1, stronger effect = lower value 1.01 | S. cerevisiae deletion strains, locus YNL298W, strain CLA4, stronger effect = lower value 1.02 | S. cerevisiae deletion strains, locus YNL307C, strain MCK1, stronger effect = lower value 1.01 | S. cerevisiae deletion strains, locus YNL322C, strain KRE1 (second series), stronger effect = lower value 1.02 | S. cerevisiae deletion strains, locus YNL322C, strain KRE1, stronger effect = lower value 1.02 | S. cerevisiae deletion strains, locus YNR049C, strain mso1, stronger effect = lower value 1 | S. cerevisiae deletion strains, locus YNR052C, strain pop2, stronger effect = lower value 1 | S. cerevisiae deletion strains, locus YOL006C, strain TOP1, stronger effect = lower value 1.1 | S. cerevisiae deletion strains, locus YOL012C, strain htz1 1.32 | S. cerevisiae deletion strains, locus YOL147C, strain pex11, stronger effect = lower value 1.01 | S. cerevisiae deletion strains, locus YOR001W, strain rrp6, stronger effect = lower value 0.972 | S. cerevisiae deletion strains, locus YOR061W, strain CKA2, stronger effect = lower value 1.02 | S. cerevisiae deletion strains, locus YOR069W, strain VPS5, stronger effect = lower value 1.01 | S. cerevisiae deletion strains, locus YOR070C, strain gyp1, stronger effect = lower value 0.997 | S. cerevisiae deletion strains, locus YOR080W, strain dia2, stronger effect = lower value 1 | S. cerevisiae deletion strains, locus YOR083W, strain WHI5, stronger effect = lower value 1.06 | S. cerevisiae deletion strains, locus YOR106W, strain vam3, stronger effect = lower value 1.05 | S. cerevisiae deletion strains, locus YOR136W, strain idh2, stronger effect = lower value 1.01 | S. cerevisiae deletion strains, locus YOR144C, strain elg1, stronger effect = lower value 1.02 | S. cerevisiae deletion strains, locus YOR184W, strain ser1, stronger effect = lower value 1.03 | S. cerevisiae deletion strains, locus YOR231W, strain MKK1, stronger effect = lower value 1.01 | S. cerevisiae deletion strains, locus YOR265W, strain rbl2, stronger effect = lower value 1.02 | S. cerevisiae deletion strains, locus YOR270C, strain vph1, stronger effect = lower value 1.04 | S. cerevisiae deletion strains, locus YOR290C, strain snf2, stronger effect = lower value 1.04 | S. cerevisiae deletion strains, locus YOR316C, strain cot1, stronger effect = lower value 0.998 | S. cerevisiae deletion strains, locus YPL051W, strain arl3, stronger effect = lower value 1.05 | S. cerevisiae deletion strains, locus YPL055C, strain LGE1, stronger effect = lower value 1.06 | S. cerevisiae deletion strains, locus YPL078C, strain atp4, stronger effect = lower value 1.06 | S. cerevisiae deletion strains, locus YPL106C, strain sse1, stronger effect = lower value 1 | S. cerevisiae deletion strains, locus YPL240C, strain hsp82, stronger effect = lower value 1.01 | S. cerevisiae deletion strains, locus YPL241C, strain CIN2, stronger effect = lower value 1.01 | S. cerevisiae deletion strains, locus YPL256C, strain CLN2, stronger effect = lower value 1 | S. cerevisiae deletion strains, locus YPR119W, strain clb2, stronger effect = lower value 1 | S. cerevisiae deletion strains, locus YPR141C, strain kar3, stronger effect = lower value 1.01 | S. cerevisiae deletion strains, locus YPR163C, strain tif3, stronger effect = lower value 1.02 | S. cerevisiae deletion strains, locus YPR167C, strain met16, stronger effect = lower value 1.02 | S. cerevisiae deletion strains, strain wtn01, stronger effect = lower value 1.04 | S. cerevisiae strains, strain wild type, stronger effect = lower value 1.03

Reference: PubChem BioAssay AID1159580 (chemical genetic matrix, 2015)
